In publication PMC12751014, “Non-Catalytic Inhibitors of the p38/MK2 Interface: Repurposing Approved Drugs to Target Neuroinflammation in Alzheimer’s Disease” (Journal of Medicinal Chemistry, 2025):
In all, about 1,900 compounds went through this assay and about 50 (3%) showed an effect of 50% or more. The sample as a whole holds a higher share of strong results than the screen did.

target: p38/MK2 protein–protein interaction (VF-p38α / GST-MK2) (Homo sapiens, UniProt Q16539); test: primary screen, percent of control activity; higher = less effect of the substance; set-up: species or system HEK293T cell lysate transfected with VF-p38α and GST-MK2; unclear (methods say 'quintuplet replicates')
Procedure, shortened: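 Lysate of HEK293T cells transfected with Flag-tagged p38α and GST-MK2, complex detected by TR-FRET with anti-Flag-Tb and anti-GST-d2 antibodies. Five replicates per compound. Signal normalised to percent of DMSO control.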

Sequence of p38/MK2 protein–protein interaction (VF-p38α / GST-MK2) (Q16539 2-360 limits assumed): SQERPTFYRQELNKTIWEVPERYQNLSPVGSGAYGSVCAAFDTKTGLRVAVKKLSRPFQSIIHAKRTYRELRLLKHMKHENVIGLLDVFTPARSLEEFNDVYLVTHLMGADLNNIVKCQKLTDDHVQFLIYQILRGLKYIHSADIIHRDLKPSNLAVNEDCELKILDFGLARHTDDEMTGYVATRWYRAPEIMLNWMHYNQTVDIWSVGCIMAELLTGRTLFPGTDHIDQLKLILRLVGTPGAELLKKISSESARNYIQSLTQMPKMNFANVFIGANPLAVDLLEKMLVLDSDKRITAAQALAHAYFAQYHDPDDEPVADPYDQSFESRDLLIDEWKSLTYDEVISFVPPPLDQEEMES

SMILES | Pct of control
CCOC(=O)c1ccc(N2NC(=O)C(=Cc3ccc([N+](=O)[O-])o3)C2=O)cc1 | 34.2%
O=C(NCCCNc1nc(Nc2cccc(NC(=O)N3CCCC3)c2)ncc1I)c1cccs1 | 105%
CCCCCCCCCCCC1=C(O)C(=O)C=C(O)C1=O | 42%
CC(C)N(CCC(=O)c1ccc2ccccc2c1)Cc1ccccc1.Cl | 26.2%
O=C(COc1cccc2c(=O)[nH]ccc12)c1ccccc1 | 89.7%
CCOC(=O)[C@H](CCc1ccccc1)N[C@H]1CS[C@H](c2cccs2)CN(CC(=O)O)C1=O.Cl | 77.1%
CCCNC(C)C(=O)Nc1ccccc1C (centres unmarked) | 96.3%
NC(=O)Nc1cc(-c2cccc(F)c2)sc1C(=O)NC1CCCNC1 (centres unmarked) | 74.3%
COc1ccc(C2CC(=O)c3c(O)cc(O)cc3O2)cc1O (centres unmarked) | 90.9%
Cc1cc2c(C(=O)NC[C@H](C)c3ccccc3)c(O)c(O)cc2c(O)c1-c1c(C)cc2c(C(=O)NC[C@H](C)c3ccccc3)c(O)c(O)cc2c1O | 36.8%
O=C(NNc1ccccc1)c1ccncc1 | 97.3%
CC(=O)CCCCn1c(=O)c2c(ncn2C)n(C)c1=O | 88.5%
Nc1cccc(-c2cc3c(Oc4cccc(O)c4)ncnc3[nH]2)c1 | 90.3%
Cl.O=S(=O)(c1cccc2cnccc12)N1CCCNCC1 | 93.6%
CC(=O)NS(=O)(=O)c1ccc(NC(=O)c2ccccc2C(=O)O)cc1 | 96.2%
Cc1ccc(CNc2ncnc3ccc(-c4ccc(CO)o4)cc23)o1 | 69.2%
CC[C@@H]([C@H](C)O)n1ncn(-c2ccc(N3CCN(c4ccc(OC[C@@H]5CO[C@@](Cn6cncn6)(c6ccc(F)cc6F)C5)cc4)CC3)cc2)c1=O | 97%
CN(C)c1ccc(C(=O)NCCCCCCC(=O)NO)cc1 | 96.2%
O=S(=O)(CC1CS1)c1ccc(Oc2ccccc2)cc1 (centres unmarked) | 95%
CCn1cc(C(=O)O)c(=O)c2ccc(C)nc21 | 103%
CCC(C)n1ncn(-c2ccc(N3CCN(c4ccc(OCC5COC(Cn6cncn6)(c6ccc(Cl)cc6Cl)O5)cc4)CC3)cc2)c1=O (centres unmarked) | 88.6%
Cc1ccc(Cl)c(Nc2ccccc2C(=O)[O-])c1Cl.[Na+] | 95.1%
COC(=O)C1=C(C)NC(C)=C(C(=O)OC)C1c1ccccc1[N+](=O)[O-] | 87%
CCOc1cc(N)c(Cl)cc1C(=O)NCC1CN(Cc2ccc(F)cc2)CCO1.O=C(O)CC(O)(CC(=O)O)C(=O)O (centres unmarked) | 96.8%
CNS(=O)(=O)Cc1ccc2[nH]cc(CCN(C)C)c2c1.O=C(O)CCC(=O)O | 102%
O.O.O=c1c(O)c(-c2ccc(O)c(O)c2)oc2cc(O)cc(O)c12 | 73.1%
CNCc1ccc(C)c(NC(=O)c2ccc(Nc3nc(-c4ccccc4)c4ccccc4n3)cc2)c1 | 120%
COc1cc2nc(N(C)CCCNC(=O)C3CCCO3)nc(N)c2cc1OC.Cl (centres unmarked) | 17.9%
Br.CN1C2CC(OC(=O)C(CO)c3ccccc3)CC1C1OC12 (centres unmarked) | 98.3%
